The values that follow come from PubChem BioAssay (NCATS).

A number with no mark means an inactive call. Records with an inconclusive call do not appear. Active and inactive are the calls of the source. Unless noted, calls come from the whole dose curve; as a rule, active = well fitted curve in either direction with a large enough effect (not every such curve was filed as active); inconclusive = small, poorly fitted or top-dose-only effect, or another doubt; inactive = flat fitted curve, though single readings scatter.

Test [1] is described as follows: AP1 Signaling Pathway (AID 357).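 Note: ME-180 reporter cells stimulated with EGF at its EC50 level; % is set by controls: 0 for no effect and ±100 for the full control effect.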 The method in brief: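 Read-out was the 460nm/530nm emission ratio (excitation 405nm) after CCF4 loading for 2.5 hours at room temperature. Cells carried an AP-1-driven beta-lactamase reporter, were stimulated with EC50 EGF plus compound for 5 hours, and AC50 values came from titrations.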
The target in test [2] is Cytochrome P450 1A2 (Homo sapiens) (UniProt P05177). The test can be described thus: p450-cyp1a2 (AID 410; calls by dose curve; note: potency is the fitted concentration of half-maximal effect;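 for activity change, negative = inhibition: -100% = full effect of reference inhibitor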). The method in brief: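 O-Demethylation of luciferin 6' methyl ether by human CYP1A2 is monitored as luciferase luminescence. Substrate sits at Km (100uM); enzyme is 20nM. Values are scaled to 57 uM furafylline as maximal inhibition.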
Cytochrome P450 1A2 (Homo sapiens), sequence (P05177 whole entry, looked up): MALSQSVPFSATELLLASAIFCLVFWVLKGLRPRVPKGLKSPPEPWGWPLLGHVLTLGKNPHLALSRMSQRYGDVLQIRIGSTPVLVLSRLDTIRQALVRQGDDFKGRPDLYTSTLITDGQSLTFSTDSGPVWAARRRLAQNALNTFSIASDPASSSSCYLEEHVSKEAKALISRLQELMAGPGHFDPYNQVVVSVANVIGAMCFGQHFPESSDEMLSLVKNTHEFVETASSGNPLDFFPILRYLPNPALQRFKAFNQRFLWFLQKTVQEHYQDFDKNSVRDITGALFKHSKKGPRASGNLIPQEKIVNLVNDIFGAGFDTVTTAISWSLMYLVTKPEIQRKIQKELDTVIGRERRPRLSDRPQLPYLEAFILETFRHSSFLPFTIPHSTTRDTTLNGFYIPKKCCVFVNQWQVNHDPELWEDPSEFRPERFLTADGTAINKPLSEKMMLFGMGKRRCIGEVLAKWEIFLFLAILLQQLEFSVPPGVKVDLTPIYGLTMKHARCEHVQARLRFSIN
The nature of test [3]: NFAT Signaling Pathway (AID 444).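 Note: carbachol stimulus at about its EC50 of 1 µM final; % is set by controls: 0 for no effect and ±100 for the full control effect.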 The conditions noted are these: Jurkat NFAT-bla M1, carbachol, beta-lactamase ratio, 5 h; at 17.2 µM (top of the series) unless noted. The method in brief:
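Jurkat cells with NFAT-driven β-lactamase reporter and co-expressed M1 receptor, stimulated with carbachol (final 1 uM, ~EC50), compound titration, 5 h at 37 °C. CCF4 loaded 1 h at RT; 460/530 nm ratio gave %activity and AC50.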

Test [4] is described as follows: Stat Signaling Pathway (AID 446).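 Note: ME-180 cervical cancer cells given 40 pM IL-6 alongside compound; SIE-controlled beta-lactamase reporter measured as 460/530 nm FRET emission ratio; % is set by controls: 0 for no effect and ±100 for the full control effect.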 In short, it runs like this:
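Overnight-plated ME-180 cells bearing a STAT Inducible Element beta-lactamase reporter; 5 h co-exposure to compound and 40 pM IL-6; values normalized to 300 pM IL-6 and 125 nM JAK inhibitor controls.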

The target of test [5] is Mitogen-activated protein kinase 10 (Mus musculus) (UniProt Q61831). Nature of the test: JNK3 AlphaScreen Assay (AID 530).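 Note: kinase came from lysate of stimulated human HepG2 cells; signal reports phosphorylation of biotinylated GST-cJun 1-79 at Ser73 with 10 µM ATP; % is set by controls: 0 for no effect and ±100 for the full control effect.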 The method in brief:
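Activity was read by AlphaScreen after JNK3-containing HepG2 lysate (cytokine pre-activated) phosphorylated biotinylated GST-cJun with 10 uM ATP at room temperature. Phospho-Ser73 cJun antibody with Protein-A acceptor beads provided detection.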

For test [6], the target named is Glucocorticoid receptor (Homo sapiens) (UniProt P04150). The test can be described thus: GR-GFP Redistribution (AID 450;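 active = compounds whose dose series gives a full or clear partial fitted curve of increased nuclear translocation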; note: potency is the fitted concentration of half-maximal effect). The conditions noted are these: U2OS GR-GFP nuclear translocation, laser cytometry, 2 h.
Glucocorticoid receptor (Homo sapiens), sequence (P04150 whole entry, looked up): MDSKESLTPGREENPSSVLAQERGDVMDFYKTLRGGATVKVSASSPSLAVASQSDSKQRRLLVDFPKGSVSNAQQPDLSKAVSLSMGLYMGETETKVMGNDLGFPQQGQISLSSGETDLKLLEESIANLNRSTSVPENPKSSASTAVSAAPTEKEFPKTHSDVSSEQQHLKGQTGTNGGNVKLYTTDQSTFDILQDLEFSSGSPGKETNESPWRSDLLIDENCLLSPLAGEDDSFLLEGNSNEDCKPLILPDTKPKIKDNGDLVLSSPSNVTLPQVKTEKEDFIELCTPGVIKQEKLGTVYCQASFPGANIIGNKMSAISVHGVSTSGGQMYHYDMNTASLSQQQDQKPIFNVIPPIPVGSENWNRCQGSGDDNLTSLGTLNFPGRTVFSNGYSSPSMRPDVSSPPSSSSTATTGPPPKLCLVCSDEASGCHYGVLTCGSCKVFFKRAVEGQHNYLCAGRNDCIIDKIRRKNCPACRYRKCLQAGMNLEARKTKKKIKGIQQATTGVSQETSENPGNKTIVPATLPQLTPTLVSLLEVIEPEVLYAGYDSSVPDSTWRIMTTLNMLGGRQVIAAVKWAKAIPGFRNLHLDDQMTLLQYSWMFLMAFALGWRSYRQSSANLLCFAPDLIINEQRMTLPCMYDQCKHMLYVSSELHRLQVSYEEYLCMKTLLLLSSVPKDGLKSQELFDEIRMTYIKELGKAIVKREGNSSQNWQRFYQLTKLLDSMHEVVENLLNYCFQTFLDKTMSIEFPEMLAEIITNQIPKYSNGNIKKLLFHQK
Test [7] has the same target. Nature of the test: GR-EFC Redistribution (AID 451; calls by dose curve; note: potency is the fitted concentration of half-maximal effect). The conditions noted are these: CHO-K1 GR-EFC translocation, beta-gal luminescence, 2 h. In short, it runs like this:
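CHO-K1 cells expressing nuclear EA and GR-ED fragments of b-gal; compounds titrated up to 46 uM final, 2 h at 37 C. GR nuclear translocation read as complemented b-gal luminescence after 1 h RT detection.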

The target of test [8] is Lysosomal acid glucosylceramidase (Homo sapiens) (UniProt P04062). Nature of the test: Glucocerebrosidase-p2 (AID 348; in the data active = potency below about 10 µM; note: potency is the fitted concentration of half-maximal effect). Particulars: purified GBA, blue fluorogenic substrate, 40 min. The method in brief: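 Normal human glucocerebrosidase (0.2 nM) with blue fluorogenic substrate (80 uM final) in citrate/phosphate pH 5.9 with 10mM sodium taurocholate, 0.01% tween-20; 40 min RT, NaOH/glycine stop; fluorescence Ex 365/Em 440; AC50 from a titration from 0.6 nM upwards.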
Lysosomal acid glucosylceramidase (Homo sapiens), sequence (P04062 whole entry, looked up): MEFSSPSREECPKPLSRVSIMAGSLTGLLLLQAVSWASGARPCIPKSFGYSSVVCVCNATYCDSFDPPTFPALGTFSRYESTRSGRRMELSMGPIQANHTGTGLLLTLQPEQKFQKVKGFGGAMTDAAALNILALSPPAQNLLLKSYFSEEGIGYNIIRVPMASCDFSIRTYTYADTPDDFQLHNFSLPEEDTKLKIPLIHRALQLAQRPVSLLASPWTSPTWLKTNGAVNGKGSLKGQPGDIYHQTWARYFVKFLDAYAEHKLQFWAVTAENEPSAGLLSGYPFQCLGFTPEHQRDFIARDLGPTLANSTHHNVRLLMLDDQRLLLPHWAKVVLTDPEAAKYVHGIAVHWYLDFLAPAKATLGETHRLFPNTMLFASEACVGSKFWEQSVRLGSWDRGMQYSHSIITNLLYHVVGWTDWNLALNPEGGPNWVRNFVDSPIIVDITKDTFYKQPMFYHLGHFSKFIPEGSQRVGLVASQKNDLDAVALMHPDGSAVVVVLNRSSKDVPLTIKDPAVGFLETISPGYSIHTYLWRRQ

Consider `CNC(=O)c1c(I)c(C(=O)NCC(=O)Nc2c(I)c(C(=O)O)c(I)c(C(=O)NCCO)c2I)c(I)c(N(C)C(C)=O)c1I`, for which the outcome in test [1], in test [4] and in test [5] was inactive. Further, the Potency result in test [2] is “inactive”. Further, the activity change, negative = inhibition in test [3] was -16%.
On to `CN1C(=O)OC(C)(C)C1=O`, for which the compound was classed as inactive in test [1] and in test [5]. In addition, in test [2], the Potency entry is “inactive”. In addition, the activity change, negative = inhibition in test [3] was -1.31%. For the same compound, the Potency in test [6] and in test [7] was over 20.6 µM each time.
`CC(=O)Oc1cc(C(F)(F)F)ccc1C(=O)O`: the Potency entry in test [2] is “inactive”. The activity change, negative = inhibition in test [3] was 27.2%. The outcome in test [4] and in test [5] was inactive. For the same compound, the Potency in test [6] and in test [7] was over 20.6 µM in each case.
`CCc1cn([C@H]2C[C@H](O)[C@@H](CO)O2)c(=O)[nH]c1=O`: the result in test [1] and in test [4] was inactive. Further, the activity change, negative = inhibition in test [3] was 23.4%. Also, the Potency in test [6] is over 20.6 µM.
On to `O=P(O)(O)OP(=O)(O)O`, for which the figures for the Potency in test [8], in test [6] and in test [7] were over 11.4 µM, over 46 µM and over 9.22 µM, respectively. Moreover, the call in test [1] and in test [4] was inactive. Further, the activity change, negative = inhibition in test [3] was 3.99% [at 7.69 µM]; in test [5], 0.801% [at 11.4 µM].
As to `Cc1cccc(C)c1NC(=O)C1CCCCN1C` (stereo unspecified), the outcome in test [1] and in test [4] was inactive. Moreover, the activity change, negative = inhibition in test [3] was -26%. The Potency in test [6] was over 20.6 µM.
As to `N[C@H](CC(=O)O)C(=O)O`, the compound was called inactive in test [1], in test [4] and in test [5]. For the same compound, the activity change, negative = inhibition in test [3] was 13.7% [at 38 µM]. The Potency in test [6] and in test [7] was over 46 µM each time.
`O=C(O)c1ccc(OCCn2ccnc2)cc1`: the compound was called inactive in test [1] and in test [4]. Further, the activity change, negative = inhibition in test [3] is -10.7%. For the same compound, the Potency in test [6] was over 20.6 µM.
`Cc1cc(C)c(NC(=O)C[C@H](CC(=O)O)c2cccc3ccccc23)c(C(=O)N2CCC3(CCCC3)CC2)c1`: the compound was classed as inactive in test [1], in test [4] and in test [5]. Also, in test [2], the Potency entry was “inactive”. Also, the activity change, negative = inhibition in test [3] was -7.66% [at 38 µM]. Besides, the Potency in test [6] and in test [7] was over 46 µM throughout.
For `CC(=O)[C@H]1CC[C@H]2[C@@H]3C=CC4=CC(=O)CC[C@@]4(C)[C@H]3CC[C@]12C`, the compound was called inactive in test [1], in test [4] and in test [5]. Moreover, the Potency result in test [2] was “inactive”. In addition, in test [7], the Potency is over 20.6 µM.
On to `CCCC(CCC)C(=O)OC1C[C@H]2CC[C@@H](C1)[N+]2(C)C` (stereo partly specified), for which the compound was called inactive in test [1] and in test [4]. For the same compound, the activity change, negative = inhibition in test [3] was -90.3% (active).
In the case of `O=C1NCCN1c1ncc([N+](=O)[O-])s1`, the call in test [1], in test [4] and in test [5] was inactive. In test [3], the activity change, negative = inhibition was -7.97%. Besides, the Potency in test [6] and in test [7] was over 20.6 µM in each case.
Take `C[C@]12CC[C@@H]3c4ccc(OC(=O)c5ccccc5)cc4CC[C@H]3[C@@H]1CC[C@@H]2O`: the compound was classed as inactive in test [1].
As for `CCSc1ccc2c(c1)N(CCCN1CCN(C)CC1)c1ccccc1S2`, in test [2], the Potency was 0.316 µM (active). For the same compound, the compound was classed as inactive in test [4] and in test [5].
For `Cc1cc(-c2ccc(N=Nc3ccc4c(S(=O)(=O)O)cc(S(=O)(=O)O)c(N)c4c3O)c(C)c2)ccc1N=Nc1ccc2c(S(=O)(=O)O)cc(S(=O)(=O)O)c(N)c2c1O`, the Potency is 12.6 µM (active) in test [2], over 46 µM in test [6] and over 46 µM in test [7].
Turning to `COc1cc(S(C)=O)ccc1-c1nc2ncccc2[nH]1` (stereo unspecified), the call in test [1] and in test [4] was inactive. Also, the Potency in test [2] was 0.251 µM (active); in test [6], over 20.6 µM; in test [7], over 20.6 µM. Further, the activity change, negative = inhibition in test [3] is 21.1%.
